Screens: PubChem BioAssay, several laboratories
DUSP3 inh = VHR1 phosphatase inhibitors, primary screen, biochemical, absorbance, uHTS. AID 1654, 2009. Dual specificity protein phosphatase 3 (Homo sapiens), P51452. recombinant VHR phosphatase, pNPP absorbance. 290,000 tested, 0.52% active. inhibition, % at 13.3 µM; in the data active means inhibition above about 50%
Yp Topo-I inh = Yersinia pestis topoisomerase I inhibitors, primary screen, biochemical, cleavage product accumulation, plate reader, single point; AID 504884, 2011; activity, % at 10 µM; Y. pestis Topo-I cleavage product accumulation; 360,000 tested, 0.064% active; in the data active means activity above about 50%, passing the limit was not always enough
PrPC TRFRET = inhibitors of human cell surface prion protein PrPC, primary screen, cell-based, TR-FRET | 370,000 tested, 0.43% active | AID 720596, 2013 | inhibition, % at 13.8 µM | Major prion protein (Homo sapiens), P04156 | TR-FRET read-out; in the data active means inhibition above about 24%
CCHFV vOTU inh = CCHFV vOTU protease inhibitors, primary screen, biochemical, Pep-AMC substrate, fluorescence | Crimean-Congo hemorrhagic fever virus L polyprotein viral ovarian tumor (vOTU) protease … | inhibition, % at 11.5 µM | 370,000 tested, 0.55% active; in the data active means inhibition above about 30%
MazEF act = activators of E. coli MazEF toxin-antitoxin RNase, primary screen, biochemical, fluorescence, uHTS. Endoribonuclease toxin MazF (Escherichia coli (strain K12)), P0AE70. FAM/BHQ RNA-DNA oligo cleavage fluorescence, 5 h. activation, % at 20 µM. 350,000 tested, 0.32% active. AID 504720, 2011; in the data active means activation above about 50%
BH1578 lux ind = inducers of Vibrio cholerae quorum light production without autoinducers, primary screen, BH1578 luxS cqsA deficient, single point. 350,000 tested, 0.16% active. activation, % at 18.7 µM. V. cholerae BH1578 lux reporter, luminescence, 6 h. AID 588436, 2011; in the data active means activation mostly above about 9.7%, no sharp cut-off
PrPC confirm = confirmation of inhibitors of cell surface human prion protein, confirmation, cell-based, TR-FRET | AID 743200, 2013 | 1,500 tested, 65% active | shares compounds with PrPC TRFRET | inhibition, % at 13.8 µM | cell surface PrPC level; in the data active means inhibition above about 25%
LD9 tox = cytotoxicity in LD9 cells, cytotoxicity control for cell surface PrPc inhibitor project, cell-based, luminescence, high throughput; shares compounds with PrPC TRFRET; luminescence viability; inhibition, % at 13.8 µM; 1,500 tested, 29% active; AID 743201, 2013; in the data active means inhibition above about 9.5%
Of the large screens only hits and unclear results are named; the others gave an inactive call (follow-up assays come after a bar, where shown). Sampled rows, rich in hits. Any-hit rate of the full collection: about 1.8%.

COC(=O)CCCCCc1ccc(C(C)=O)s1	PrPC TRFRET 63 | PrPC confirm 77 | LD9 tox inactive
CC(=O)Oc1ccccc1/C=C/c1nc2ccccc2c(=O)o1	none
CN1CCN(C2CCN(Cc3ccc(O)c4ncccc34)CC2)CC1	PrPC TRFRET 34 (no result: DUSP3 inh) | PrPC confirm inactive | LD9 tox inactive
C=C1CCC2C(C)(C)CCC[C@]2(C)[C@H]1CC1=C(O)C(=O)C(CO)=CC1=O (some centres undefined)	none (no result: DUSP3 inh, Yp Topo-I inh, MazEF act, BH1578 lux ind)
N#CC(=C=[N-])C1=C(C#N)C(c2ccccc2F)C([n+]2ccccc2)C(O)(C2CC2)N1 (centres undefined)	PrPC TRFRET 63 | PrPC confirm inactive | LD9 tox inactive
COC(=O)Cc1c(C)c2ccc(OCC(=O)N3CCC(C)CC3)c(C)c2oc1=O	PrPC TRFRET 28 | PrPC confirm 40 | LD9 tox inactive
O=C(Oc1ccccc1C(=S)N1CCOCC1)c1cccc([N+](=O)[O-])c1	none
COC(=O)[C@]12C[C@H](CC(=O)NCc3ccc(C)o3)C(=O)N(Cc3ccc(Cl)cc3Cl)C1=C[C@H](C(C)(C)C)O[C@@H]2C	none (no result: DUSP3 inh, Yp Topo-I inh, MazEF act, BH1578 lux ind)
Cc1cc2cc(CNS(=O)(=O)c3ccccc3)ccc2n1C	PrPC TRFRET 35 | PrPC confirm 29 | LD9 tox inactive
O=C(Nc1ccc(Cl)cc1)N1CCOC12CCCCC2	none
CCCOc1ccc(C(CC(=O)O)NC(=O)c2sc3ccccc3c2Cl)cc1 (centres undefined)	PrPC TRFRET 43 | PrPC confirm 34 | LD9 tox inactive
Cc1cc(NC(=O)CCC(=O)N(c2ccccc2)C(C(=O)NC2CCCC2)c2cccs2)no1 (centres undefined)	PrPC TRFRET 63 | PrPC confirm 59 | LD9 tox inactive
N=c1c2c(-c3ccccc3)c(-c3ccccc3)n(Cc3ccco3)c2ncn1CCCn1ccnc1	PrPC TRFRET 27 | PrPC confirm inactive | LD9 tox 19
Cc1cc(NC(=O)CCC(=O)N(c2ccccc2)C(C(=O)NC2CCCC2)c2ccccc2)no1 (centres undefined)	PrPC TRFRET 35 | PrPC confirm 52 | LD9 tox inactive
Cc1cc(C)c(O)c(C(=O)CC2CC(=O)NC(=O)C2)c1	PrPC TRFRET 71 (no result: DUSP3 inh, Yp Topo-I inh, MazEF act, BH1578 lux ind) | PrPC confirm 66 | LD9 tox 34
CCOc1ccc(NC(=S)Nc2cccc3cnccc23)cc1	none
Cc1ccc(C(=O)NC2CCSC2=O)cc1 (centres undefined)	none
Cc1ccc2cc(N)ccc2n1	none
Cc1ccc2c(c1)[C@H]1[C@H](CO2)[C@H](c2ccccc2)[C@]2(C)C(=O)Nc3ccc(F)cc3C(=O)N12	none (no result: DUSP3 inh)
O=C1NC(Cc2ccccc2)C(=O)Nc2ccc(Br)cc21 (centres undefined)	PrPC TRFRET 25 | PrPC confirm inactive | LD9 tox inactive
COc1ccc([C@@]23Oc4cc(OC)cc(OC)c4[C@]2(O)[C@H](O)[C@H](C(=O)N(C)C)[C@H]3c2ccccc2)cc1	PrPC TRFRET 98 (no result: DUSP3 inh) | PrPC confirm 99 | LD9 tox 29
Cc1ccc2nc3c(c(Nc4cccc(O)c4)c2c1)CCC3	PrPC TRFRET 25 | PrPC confirm inactive | LD9 tox 16
O=C(CSc1ccc2ccccc2n1)Nc1ccc(N2CCOCC2)cc1	none
COc1ccc(S[C@]2(C(=O)N3CCCC3)CC(=O)N(C(=O)C3CC3)[C@@H]2c2ccc(OC)cc2)cc1	none (no result: DUSP3 inh, Yp Topo-I inh, MazEF act, BH1578 lux ind)
N#CCCSc1ncnc2c1oc1ccccc12	PrPC TRFRET 55 | PrPC confirm 47 | LD9 tox inactive
COc1cc(N2C(=O)NC3CC2(C)Oc2ccccc23)cc(OC)c1OC (centres undefined)	PrPC TRFRET 33 | PrPC confirm inactive | LD9 tox inactive
CCOC(=O)[C@]12CCCC3=C1N(CCC3)C(=O)[C@@H](CC(=O)NCc1cccc3ccccc13)C2	none (no result: DUSP3 inh, Yp Topo-I inh, MazEF act, BH1578 lux ind)
COc1cc2oc3ccc(C#Cc4ccc(N)cc4)cc3c(=O)c2cc1OC	PrPC TRFRET 26 (no result: DUSP3 inh) | PrPC confirm 33 | LD9 tox 10.0
COc1cccc(C(C)(O)c2nc(-c3ccc(F)cc3OC)cs2)c1 (centres undefined)	none (no result: DUSP3 inh, MazEF act)
Brc1cc(Br)c2ncnc(N3CCCCC3)c2c1	PrPC TRFRET 75 | PrPC confirm 111 | LD9 tox inactive
Cc1ccc(C)c(Nc2ccc(C(=O)NCCc3ccccc3)cn2)c1	PrPC TRFRET 27 | PrPC confirm inactive | LD9 tox inactive
Cc1cc2cc3c(cc2nc1SCC(=O)O)OCCO3	none
COc1cccc(CNC(=O)CCCSc2ccccc2)c1	none
Cc1ccccc1CN1CCCCC(NC(=O)c2ccc(COc3ccccc3)cc2)C1=O (centres undefined)	none (no result: DUSP3 inh, Yp Topo-I inh, MazEF act, BH1578 lux ind)
O=C(CN1CCN(c2ccccn2)CC1)Nc1cc(F)ccc1F	none (no result: DUSP3 inh)
COc1ccc(S(=O)(=O)Nc2ccc(O)c(Sc3ncn[nH]3)c2)cc1	none
CC(=O)c1cccc(Nc2c3c(nc4ccccc24)CCC3)c1	none
CC(=O)c1sc(NC(=O)CCOc2ccccc2)nc1C	PrPC TRFRET 35 | PrPC confirm 41 | LD9 tox inactive
O=C(NNC(=O)c1cccc2ccccc12)c1cccc(Br)c1	none (no result: DUSP3 inh)
COC(=O)Cc1c(C)c2ccc(OCC(=O)N3CCCC3)c(C)c2oc1=O	PrPC TRFRET 28 | PrPC confirm 28 | LD9 tox inactive
FC(F)(F)c1cc(CCN2CCNC[C@@H]2c2ccccc2)cc(C(F)(F)F)c1	none (no result: DUSP3 inh)
O=S1(=O)c2ccc(Br)cc2OC[C@@H](Cc2ccccc2)N1Cc1cn(Cc2ccc(F)cc2)nn1	none (no result: DUSP3 inh, Yp Topo-I inh, MazEF act, BH1578 lux ind)
O=C(Nc1cccc2ccccc12)c1csc([C@@H]2O[C@H](CO)[C@H](O)[C@H](O)[C@H]2O)n1	none (no result: DUSP3 inh, MazEF act)
